Measured values reported in PubChem BioAssay AID504334 (NMMLSC, 2011).

Assay: yeast AGP1-GFP fluorescence change, single-dose confirmation – cell-based, flow cytometry, S. cerevisiae, cherry pick set 3 (AID 504334);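 also: median GFP fluorescence per well by flow cytometry over the all cells gate; ratio of sample to mean DMSO control signal so DMSO = 100% not 0%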
Settings: S. cerevisiae AGP1-GFP strain, 3 h, at 10 µM, hits give high values;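 active = response relative to DMSO over 150%; inconclusive = yeast strain with under 70 recorded events; inactive = the rest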

Percent response vs DMSO, inactive:
C=CCNc1nc(N)c([N+](=O)[O-])c(Nc2cccc(Cl)c2)n1 92.1%
Nc1c(C(=O)O)ccc2c1C(=O)c1ccccc1C2=O 114%
CSc1nc(Nc2ccc(Cl)cc2)c(C#N)c(=O)[nH]1 98.4%
O=C(/C=C/Nc1cccc(O)c1)c1ccccc1 102%
OCCN1CCN(c2ncnc3ccc(Br)cc23)CC1 99.8%
CCN(CC)C(=O)Oc1ccnc2cc(Cl)ccc12 108%
CC1=NNC(=O)/C1=C\c1cn(-c2ccccc2)nc1-c1ccc(F)cc1 108%
O=C(O)c1ccc2cccnc2c1O 99.8%
CCCCC(=O)NCCc1cc2c(OC)ccc(OC)c2[nH]c1=O 98.8%
Oc1ccc(Cl)c2cccnc12 109%
O=C(Nc1ccc(-c2nc3ccccc3o2)cc1)c1cccnc1 100%
COc1ccccc1Nc1nc(NCCCN(C)C)nc(N)c1[N+](=O)[O-] 102%
CN1CCN(C(=O)c2cc(COc3ccc(F)cc3Cl)on2)CC1c1ccccc1 (centres undefined) 101%
CC(=O)NCCOc1cccc2cccnc12 101%
CC(=O)CC(=O)Nc1ccc(C(N)=O)cc1 100%
COc1ccc(OC)c2c(C)cc(C)nc12 97.1%
Oc1c(Cl)cc(Cl)c2cccnc12 98.8%
Nc1ncnc(Nc2cc(Cl)cc(Cl)c2)c1[N+](=O)[O-] 98.8%
O=C(N/N=C/c1ccccc1F)c1cccc2ccccc12 101%
COc1ccccc1-c1cc(C(F)(F)F)nc(S(=O)(=O)CCCC(=O)O)n1 110%
Nc1ccc(O)c2c1C(=O)c1ccccc1C2=O 103%
Cc1ccc(Nc2cc(=O)[nH]c(=O)[nH]2)cc1C 95.8%
C[n+]1cccc2c(Br)ccc([O-])c21 100%
COc1ccc(NC(=O)O/N=C2/CCCc3ccc(OC)cc32)cc1 95.8%
Nn1cnc2c(c1=O)C1(CCCCC1)Cc1ccccc1-2 94.1%
OCc1ccc(O)c2ncccc12 98.8%
O=C(Nc1ccccc1)O/N=C1\CCCCC1c1ccc([N+](=O)[O-])cc1[N+](=O)[O-] (centres undefined) 102%
COc1cccc2c(=O)c(C(=O)O)c[nH]c12 94.1%
CCN(CC)c1ncnc2ccc(Br)cc12 97.8%
CNc1nc(C)c([N+](=O)[O-])c(Nc2ccc(OC)cc2)n1 99.4%
Cc1ccc2c(C)ccc(O)c2n1 102%
O=C(O)CCS(=O)(=O)c1nc(-c2cccs2)cc(C(F)(F)F)n1 111%
Cc1ccc(NC(=O)O/N=C2\CCCCC2c2ccc([N+](=O)[O-])cc2[N+](=O)[O-])cc1 (centres undefined) 100%
COC(=O)c1cc(=O)c2cccc(OC)c2[nH]1 99.4%
C=CCNc1nc(N)c([N+](=O)[O-])c(Nc2ccccc2OC)n1 95.4%
C/C(=C\C(=O)c1ccc(C)cc1)Nc1cccc(O)c1 101%
COc1cccc2c(O)cc(=O)n(C)c12 99.1%
Cc1cc(C)c2ccc(C(=O)O)nc2c1O 97.4%
CC(=O)C(CC(=O)N1CCCC1)C(=O)Nc1ccc(Cl)cc1 (centres undefined) 100%
